How the values were obtained:
[1] = biological target: Protein kinase C gamma type (Homo sapiens) (UniProt P05129); conditions: at 1 µM;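 also: each value is an averaged percent inhibition of the enzyme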
[2] = biological target: T1, Protein kinase C iota type (Homo sapiens) (UniProt P41743); conditions: at 0.1 µM
T1 sequence (whole entry): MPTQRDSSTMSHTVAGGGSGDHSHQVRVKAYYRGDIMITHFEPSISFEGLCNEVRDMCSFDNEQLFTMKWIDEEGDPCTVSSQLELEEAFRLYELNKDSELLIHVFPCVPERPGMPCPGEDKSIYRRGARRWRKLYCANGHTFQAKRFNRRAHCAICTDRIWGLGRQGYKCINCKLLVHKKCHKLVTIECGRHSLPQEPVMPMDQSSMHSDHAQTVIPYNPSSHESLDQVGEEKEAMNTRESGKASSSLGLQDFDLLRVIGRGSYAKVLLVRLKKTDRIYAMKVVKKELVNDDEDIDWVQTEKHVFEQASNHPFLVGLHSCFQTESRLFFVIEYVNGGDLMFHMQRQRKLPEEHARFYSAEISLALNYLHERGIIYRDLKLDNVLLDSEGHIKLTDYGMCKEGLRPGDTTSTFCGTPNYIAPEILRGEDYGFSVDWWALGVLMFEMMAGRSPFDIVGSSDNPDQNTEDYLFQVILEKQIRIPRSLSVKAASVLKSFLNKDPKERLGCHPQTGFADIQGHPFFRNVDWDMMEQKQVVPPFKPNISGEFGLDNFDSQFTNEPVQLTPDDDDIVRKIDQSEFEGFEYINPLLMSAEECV

[3] = biological target: T1, Protein kinase C iota type (Homo sapiens); conditions: at 1 µM
[4] = biological target: Protein kinase C theta type (Homo sapiens) (UniProt Q04759); conditions: at 0.1 µM
[5] = biological target: Protein kinase C theta type (Homo sapiens) (UniProt Q04759); conditions: at 1 µM
[6] = biological target: Protein kinase C beta type (Homo sapiens) (UniProt P05771); conditions: at 0.1 µM
[7] = biological target: Protein kinase C beta type (Homo sapiens) (UniProt P05771); conditions: at 1 µM
[8] = biological target: T2, Serine/threonine-protein kinase D1 (Homo sapiens) (UniProt Q15139); conditions: at 0.1 µM
T2 sequence (whole entry): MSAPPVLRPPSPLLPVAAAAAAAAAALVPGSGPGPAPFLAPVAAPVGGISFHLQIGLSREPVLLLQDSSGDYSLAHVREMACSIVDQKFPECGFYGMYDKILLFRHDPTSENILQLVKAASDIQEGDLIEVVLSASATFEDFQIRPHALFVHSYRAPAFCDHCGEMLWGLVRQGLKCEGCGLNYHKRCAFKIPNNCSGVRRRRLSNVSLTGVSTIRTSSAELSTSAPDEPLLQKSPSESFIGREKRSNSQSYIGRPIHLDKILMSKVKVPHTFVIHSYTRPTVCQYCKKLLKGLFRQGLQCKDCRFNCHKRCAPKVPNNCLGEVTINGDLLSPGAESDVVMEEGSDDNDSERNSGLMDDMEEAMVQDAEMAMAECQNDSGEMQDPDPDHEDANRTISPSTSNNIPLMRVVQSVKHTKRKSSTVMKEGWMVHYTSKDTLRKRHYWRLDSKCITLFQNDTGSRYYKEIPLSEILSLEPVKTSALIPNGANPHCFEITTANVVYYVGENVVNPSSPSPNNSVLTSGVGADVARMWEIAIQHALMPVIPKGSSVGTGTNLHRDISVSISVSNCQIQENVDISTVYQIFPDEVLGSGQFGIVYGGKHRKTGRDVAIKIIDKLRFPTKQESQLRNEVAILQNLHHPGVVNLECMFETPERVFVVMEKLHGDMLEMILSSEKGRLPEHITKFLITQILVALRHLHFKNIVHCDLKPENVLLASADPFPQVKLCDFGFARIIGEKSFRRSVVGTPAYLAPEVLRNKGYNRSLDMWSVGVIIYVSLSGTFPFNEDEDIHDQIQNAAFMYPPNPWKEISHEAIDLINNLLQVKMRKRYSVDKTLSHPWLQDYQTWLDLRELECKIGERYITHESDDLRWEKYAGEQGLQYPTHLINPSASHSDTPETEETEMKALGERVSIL

[9] = biological target: T2, Serine/threonine-protein kinase D1 (Homo sapiens); conditions: at 1 µM
[10] = biological target: T3, Serine/threonine-protein kinase D2 (Homo sapiens) (UniProt Q9BZL6); conditions: at 0.1 µM
T3 sequence (whole entry): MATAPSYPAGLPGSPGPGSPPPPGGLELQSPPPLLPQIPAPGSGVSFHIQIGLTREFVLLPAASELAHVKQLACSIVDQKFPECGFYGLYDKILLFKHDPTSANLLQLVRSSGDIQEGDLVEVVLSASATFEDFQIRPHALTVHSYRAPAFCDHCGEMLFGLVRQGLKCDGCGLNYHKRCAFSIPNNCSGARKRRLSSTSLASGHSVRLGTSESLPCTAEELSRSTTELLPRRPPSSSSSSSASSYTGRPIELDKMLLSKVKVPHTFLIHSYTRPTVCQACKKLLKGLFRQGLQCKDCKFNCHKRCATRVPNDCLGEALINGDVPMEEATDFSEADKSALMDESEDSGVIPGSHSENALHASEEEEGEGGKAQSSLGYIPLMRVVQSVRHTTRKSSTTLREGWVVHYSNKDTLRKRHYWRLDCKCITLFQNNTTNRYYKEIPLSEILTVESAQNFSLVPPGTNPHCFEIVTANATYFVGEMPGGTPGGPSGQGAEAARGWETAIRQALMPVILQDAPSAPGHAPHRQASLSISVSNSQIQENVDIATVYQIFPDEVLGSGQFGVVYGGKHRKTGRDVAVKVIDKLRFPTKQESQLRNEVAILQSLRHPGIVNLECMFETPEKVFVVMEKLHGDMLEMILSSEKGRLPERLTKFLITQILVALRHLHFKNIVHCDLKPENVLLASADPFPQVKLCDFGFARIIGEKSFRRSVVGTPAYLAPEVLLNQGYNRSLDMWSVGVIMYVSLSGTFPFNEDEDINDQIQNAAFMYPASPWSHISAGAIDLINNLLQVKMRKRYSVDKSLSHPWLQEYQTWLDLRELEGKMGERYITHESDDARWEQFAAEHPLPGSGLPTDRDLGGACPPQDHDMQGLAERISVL

[11] = biological target: T3, Serine/threonine-protein kinase D2 (Homo sapiens); conditions: at 1 µM
[12] = biological target: T4, Serine/threonine-protein kinase D3 (Homo sapiens) (UniProt O94806); conditions: at 0.1 µM
T4 sequence (whole entry): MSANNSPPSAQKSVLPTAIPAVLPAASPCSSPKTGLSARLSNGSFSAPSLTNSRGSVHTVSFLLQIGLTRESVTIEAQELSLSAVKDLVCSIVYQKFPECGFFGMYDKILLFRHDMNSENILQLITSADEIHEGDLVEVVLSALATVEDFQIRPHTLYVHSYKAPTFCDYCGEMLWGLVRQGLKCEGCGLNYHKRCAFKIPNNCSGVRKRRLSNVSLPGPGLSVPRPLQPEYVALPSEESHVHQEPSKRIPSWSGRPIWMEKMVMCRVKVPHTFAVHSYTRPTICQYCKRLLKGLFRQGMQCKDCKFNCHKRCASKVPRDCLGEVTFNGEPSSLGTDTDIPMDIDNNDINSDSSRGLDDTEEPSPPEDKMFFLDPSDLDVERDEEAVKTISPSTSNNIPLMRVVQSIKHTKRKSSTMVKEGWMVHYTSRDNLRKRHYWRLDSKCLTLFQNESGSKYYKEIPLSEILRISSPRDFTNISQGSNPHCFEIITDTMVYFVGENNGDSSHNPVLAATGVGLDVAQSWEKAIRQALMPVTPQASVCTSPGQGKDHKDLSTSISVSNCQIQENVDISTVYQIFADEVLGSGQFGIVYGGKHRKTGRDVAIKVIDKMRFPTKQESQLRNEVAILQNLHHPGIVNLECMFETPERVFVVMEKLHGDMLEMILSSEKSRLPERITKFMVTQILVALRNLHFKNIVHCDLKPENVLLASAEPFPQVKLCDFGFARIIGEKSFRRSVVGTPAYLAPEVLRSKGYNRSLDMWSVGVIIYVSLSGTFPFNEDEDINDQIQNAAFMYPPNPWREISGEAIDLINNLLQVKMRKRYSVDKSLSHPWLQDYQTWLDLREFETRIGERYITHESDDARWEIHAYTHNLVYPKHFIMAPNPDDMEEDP

[13] = biological target: T4, Serine/threonine-protein kinase D3 (Homo sapiens); conditions: at 1 µM
[14] = biological target: T5, cGMP-dependent protein kinase 1 (Homo sapiens) (UniProt Q13976); conditions: at 0.1 µM
T5 sequence (whole entry): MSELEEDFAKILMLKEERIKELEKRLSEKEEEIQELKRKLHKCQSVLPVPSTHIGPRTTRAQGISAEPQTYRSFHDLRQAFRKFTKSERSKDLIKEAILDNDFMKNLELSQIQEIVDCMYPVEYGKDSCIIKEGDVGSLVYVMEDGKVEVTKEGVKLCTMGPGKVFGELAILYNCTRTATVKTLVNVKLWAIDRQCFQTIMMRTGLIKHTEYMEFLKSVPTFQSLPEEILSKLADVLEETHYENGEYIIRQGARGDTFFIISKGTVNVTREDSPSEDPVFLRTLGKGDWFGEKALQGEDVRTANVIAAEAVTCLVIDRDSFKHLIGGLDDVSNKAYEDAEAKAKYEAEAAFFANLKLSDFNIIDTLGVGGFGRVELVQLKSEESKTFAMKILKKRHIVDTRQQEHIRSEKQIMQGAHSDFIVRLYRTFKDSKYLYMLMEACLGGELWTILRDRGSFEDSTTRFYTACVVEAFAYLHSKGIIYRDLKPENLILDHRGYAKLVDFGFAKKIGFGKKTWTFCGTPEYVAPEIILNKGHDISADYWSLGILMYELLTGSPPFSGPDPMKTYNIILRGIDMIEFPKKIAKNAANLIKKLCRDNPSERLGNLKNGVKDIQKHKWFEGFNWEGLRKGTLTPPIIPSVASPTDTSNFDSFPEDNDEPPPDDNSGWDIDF

[15] = biological target: T5, cGMP-dependent protein kinase 1 (Homo sapiens); conditions: at 1 µM
[16] = biological target: T6, cGMP-dependent protein kinase 2 (Homo sapiens) (UniProt Q13237); conditions: at 0.1 µM
T6 sequence (whole entry): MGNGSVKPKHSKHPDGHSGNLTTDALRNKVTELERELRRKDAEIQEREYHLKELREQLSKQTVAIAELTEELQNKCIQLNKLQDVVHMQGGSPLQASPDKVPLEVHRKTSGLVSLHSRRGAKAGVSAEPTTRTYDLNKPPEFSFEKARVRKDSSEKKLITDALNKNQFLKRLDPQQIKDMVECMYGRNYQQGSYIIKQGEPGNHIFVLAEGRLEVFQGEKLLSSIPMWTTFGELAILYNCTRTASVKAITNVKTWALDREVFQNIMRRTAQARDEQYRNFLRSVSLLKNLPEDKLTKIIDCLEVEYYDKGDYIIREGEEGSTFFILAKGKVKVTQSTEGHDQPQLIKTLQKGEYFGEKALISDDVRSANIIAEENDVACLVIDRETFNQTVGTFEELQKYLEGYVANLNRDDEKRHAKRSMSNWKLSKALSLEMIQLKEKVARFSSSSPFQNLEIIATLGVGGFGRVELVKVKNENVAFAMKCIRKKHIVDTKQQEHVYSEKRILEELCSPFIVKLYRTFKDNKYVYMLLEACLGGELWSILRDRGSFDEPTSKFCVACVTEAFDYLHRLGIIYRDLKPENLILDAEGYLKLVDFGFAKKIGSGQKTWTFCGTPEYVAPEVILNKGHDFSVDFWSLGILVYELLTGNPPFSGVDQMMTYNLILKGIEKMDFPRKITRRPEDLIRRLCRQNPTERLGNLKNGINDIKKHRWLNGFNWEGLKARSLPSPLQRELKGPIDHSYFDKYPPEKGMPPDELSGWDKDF

[17] = biological target: T6, cGMP-dependent protein kinase 2 (Homo sapiens); conditions: at 1 µM
[18] = biological target: T7, cAMP-dependent protein kinase catalytic subunit PRKX (Homo sapiens) (UniProt P51817); conditions: at 0.1 µM
T7 sequence (whole entry): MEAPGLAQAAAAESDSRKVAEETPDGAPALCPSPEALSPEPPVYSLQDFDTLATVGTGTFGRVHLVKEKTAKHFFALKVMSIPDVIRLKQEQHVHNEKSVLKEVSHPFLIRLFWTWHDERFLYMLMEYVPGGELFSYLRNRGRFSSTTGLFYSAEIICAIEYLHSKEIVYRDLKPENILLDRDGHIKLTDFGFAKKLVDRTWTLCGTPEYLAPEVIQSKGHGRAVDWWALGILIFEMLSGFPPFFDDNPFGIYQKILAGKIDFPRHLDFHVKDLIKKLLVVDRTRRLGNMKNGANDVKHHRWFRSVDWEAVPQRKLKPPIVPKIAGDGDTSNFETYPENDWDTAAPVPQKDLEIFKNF

[19] = biological target: T7, cAMP-dependent protein kinase catalytic subunit PRKX (Homo sapiens); conditions: at 1 µM
[20] = biological target: Rho-associated protein kinase 1 (Homo sapiens) (UniProt Q13464); conditions: at 0.1 µM;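 also: values are mean percent inhibition of ROCK1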
Chain of Rho-associated protein kinase 1 (Homo sapiens) (Q13464 2-1354 limits assumed): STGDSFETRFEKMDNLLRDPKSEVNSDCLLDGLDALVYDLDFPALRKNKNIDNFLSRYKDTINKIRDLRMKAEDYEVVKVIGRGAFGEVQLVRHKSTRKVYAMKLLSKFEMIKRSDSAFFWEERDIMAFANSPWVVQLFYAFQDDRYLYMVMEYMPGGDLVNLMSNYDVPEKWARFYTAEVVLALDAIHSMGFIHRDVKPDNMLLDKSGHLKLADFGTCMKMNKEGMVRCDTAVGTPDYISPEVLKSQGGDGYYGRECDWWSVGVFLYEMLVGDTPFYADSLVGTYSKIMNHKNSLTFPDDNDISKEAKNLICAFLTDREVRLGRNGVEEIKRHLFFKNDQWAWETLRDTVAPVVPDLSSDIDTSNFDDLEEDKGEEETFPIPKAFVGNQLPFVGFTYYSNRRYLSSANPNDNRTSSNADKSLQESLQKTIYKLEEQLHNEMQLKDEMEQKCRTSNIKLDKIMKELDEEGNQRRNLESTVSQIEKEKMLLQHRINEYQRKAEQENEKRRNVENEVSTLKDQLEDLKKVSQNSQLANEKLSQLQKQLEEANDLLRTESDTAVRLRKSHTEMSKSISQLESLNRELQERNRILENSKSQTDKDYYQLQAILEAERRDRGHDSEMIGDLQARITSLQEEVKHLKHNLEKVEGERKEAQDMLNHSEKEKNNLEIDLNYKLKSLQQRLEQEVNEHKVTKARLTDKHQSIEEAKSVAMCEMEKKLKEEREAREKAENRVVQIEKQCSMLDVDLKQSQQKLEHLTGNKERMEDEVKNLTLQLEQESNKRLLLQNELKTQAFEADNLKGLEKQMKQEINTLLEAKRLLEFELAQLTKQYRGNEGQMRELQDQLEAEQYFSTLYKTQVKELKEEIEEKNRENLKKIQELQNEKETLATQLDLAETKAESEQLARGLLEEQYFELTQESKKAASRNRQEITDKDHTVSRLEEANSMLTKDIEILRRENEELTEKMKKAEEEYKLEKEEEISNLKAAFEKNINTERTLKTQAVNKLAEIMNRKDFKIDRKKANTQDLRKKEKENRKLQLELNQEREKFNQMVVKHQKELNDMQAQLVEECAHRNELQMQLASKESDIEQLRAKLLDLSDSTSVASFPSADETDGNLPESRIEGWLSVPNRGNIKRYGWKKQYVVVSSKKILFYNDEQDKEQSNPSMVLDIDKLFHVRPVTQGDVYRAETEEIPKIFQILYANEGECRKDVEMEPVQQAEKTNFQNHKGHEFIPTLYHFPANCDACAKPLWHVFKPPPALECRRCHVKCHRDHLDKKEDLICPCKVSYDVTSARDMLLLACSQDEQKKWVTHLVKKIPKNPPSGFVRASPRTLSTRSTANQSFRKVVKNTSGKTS

Chain of Protein kinase C theta type (Homo sapiens) (Q04759 whole entry, looked up): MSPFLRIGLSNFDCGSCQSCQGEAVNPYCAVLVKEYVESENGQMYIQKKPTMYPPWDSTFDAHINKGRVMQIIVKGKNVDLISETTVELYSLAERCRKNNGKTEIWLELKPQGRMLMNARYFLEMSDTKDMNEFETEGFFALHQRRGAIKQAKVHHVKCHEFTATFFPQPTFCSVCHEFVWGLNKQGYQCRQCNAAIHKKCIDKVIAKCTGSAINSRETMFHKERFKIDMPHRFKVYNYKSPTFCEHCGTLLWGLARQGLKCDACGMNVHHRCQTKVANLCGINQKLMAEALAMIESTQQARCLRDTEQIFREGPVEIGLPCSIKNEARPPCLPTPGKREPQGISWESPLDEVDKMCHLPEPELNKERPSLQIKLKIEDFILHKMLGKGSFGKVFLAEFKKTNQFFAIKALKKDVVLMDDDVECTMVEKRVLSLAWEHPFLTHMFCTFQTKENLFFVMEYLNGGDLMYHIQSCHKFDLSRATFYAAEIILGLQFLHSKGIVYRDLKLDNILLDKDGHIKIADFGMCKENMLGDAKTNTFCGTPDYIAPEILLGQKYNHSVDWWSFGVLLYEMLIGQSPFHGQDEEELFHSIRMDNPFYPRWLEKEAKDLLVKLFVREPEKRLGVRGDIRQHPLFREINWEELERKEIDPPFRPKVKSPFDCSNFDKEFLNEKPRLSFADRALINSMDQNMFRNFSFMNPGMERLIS
Chain of Protein kinase C beta type (Homo sapiens) (P05771 2-671 limits assumed): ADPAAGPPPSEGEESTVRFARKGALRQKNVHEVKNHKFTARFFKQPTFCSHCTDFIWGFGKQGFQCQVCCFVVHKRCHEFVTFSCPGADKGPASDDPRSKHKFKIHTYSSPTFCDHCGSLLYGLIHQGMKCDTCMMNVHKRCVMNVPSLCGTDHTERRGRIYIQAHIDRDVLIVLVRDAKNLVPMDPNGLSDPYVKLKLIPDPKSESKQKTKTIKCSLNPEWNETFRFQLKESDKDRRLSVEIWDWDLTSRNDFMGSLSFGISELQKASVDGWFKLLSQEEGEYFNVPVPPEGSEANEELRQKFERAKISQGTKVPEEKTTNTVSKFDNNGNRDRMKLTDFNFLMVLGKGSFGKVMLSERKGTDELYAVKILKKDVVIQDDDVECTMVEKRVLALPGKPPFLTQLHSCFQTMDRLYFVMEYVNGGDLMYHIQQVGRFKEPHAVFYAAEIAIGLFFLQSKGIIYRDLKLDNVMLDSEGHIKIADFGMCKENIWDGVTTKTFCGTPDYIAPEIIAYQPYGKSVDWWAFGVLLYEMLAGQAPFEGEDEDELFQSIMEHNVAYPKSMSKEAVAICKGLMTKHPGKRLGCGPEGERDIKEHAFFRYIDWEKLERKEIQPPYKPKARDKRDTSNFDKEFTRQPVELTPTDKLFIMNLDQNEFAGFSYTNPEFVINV

Row | Structure (SMILES) | inhibition [1] | inhibition [2] | inhibition [3] | inhibition [4] | inhibition [5] | inhibition [6] | inhibition [7] | inhibition [8] | inhibition [9] | inhibition [10] | inhibition [11] | inhibition [12] | inhibition [13] | inhibition [14] | inhibition [15] | inhibition [16] | inhibition [17] | inhibition [18] | inhibition [19] | inhibition [20]
1 | CN(C)c1cc2c(Nc3ccc4nc(Cc5ccccc5)[nH]c4c3)ncnc2cn1 | 4.36% | 2.13% | 2.77% | 2.25% | 4.22% | 1.18% | 3.96% | 4.29% | 6.67% | 5.21% | 5.15% | 5.52% | 6.09% | 5.01% | 6.25% | 2.1% | 4.22% | 2.16% | 2.25% | 5.7%
2 | COc1cccc(-n2ncc3c(N/N=C/c4cccc(F)c4)ncnc32)c1 | 1.92% | 1.95% | 1.9% | 0.55% | 2.23% | 1.7% | 3.14% | -1.15% | 0.28% | -1.06% | -1.18% | -0.44% | -0.79% | 2.15% | 3.23% | 2.4% | 3.95% | 1.69% | 2.08% | 0.34%
3 | NC(=O)c1ccc(-c2nc(-c3ccccn3)c(-c3ccc4c(c3)OCO4)[nH]2)cc1 | 3.47% | 0.81% | -0.05% | 0.77% | 1.31% | 1.96% | 5.1% | 2.47% | 5.43% | 2.87% | 6.06% | 2.14% | 5.59% | 0.18% | 3.55% | 1.83% | 3.18% | 1.66% | 2.01% | 0.07%
